HT1080 IDH1KD tx = kills HT-1080 cells with IDH1 knockdown | HT-1080 IDH1 knockdown viability, ATP luminescence, 48 h | Potency, µM (top dose mostly 46.1 µM), for the others: at the top dose activity, negative = toxicity, hits mostly cytotoxic | actives 2% (n = 360,000) | AID 686971;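 further: 0% = DMSO wells and -100% = cell-free medium wells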
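% activity derives from luminescence (CellTiter-Glo), normalised to DMSO and no-cell wells. HT-1080-IDH1KD cells, 750/well, had 48 h compound exposure at 37 °C.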
HepG2 tox = kills HepG2 cells in TGF-b inhibitor counter-screen. HepG2 CAGA-GFP viability, ATP luminescence, 18 h. Potency, µM (doses to about 46.1 µM), inactives show at the highest dose activity change, negative = cytotoxicity, most hits filed as cytotoxic. actives 0.76% (n = 410,000)
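HepG2 CAGA-GFP cells (1000/well, DMEM with 1% FBS) received compound, then TGF-beta at 500 pg/mL final, and were incubated 18 hours at 37 degrees C. Viability was read by CellTiter-Glo luminescence. Media-only wells were set as complete cell-killing and DMSO as no toxicity.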
HT1080-NT tox = kills 2HG-producing HT-1080-NT fibrosarcoma cells; AID 686970; HT-1080-NT fibrosarcoma viability, CellTiter-Glo ATP luminescence, 48 h; Potency, µM (top dose mostly 46.1 µM), for the others: at the top dose activity, negative = less viability, hits mostly cytotoxic; actives 1.6% (n = 360,000);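 further: NT is the 2HG producing partner of a matched IDH1 knockdown line; 0% = DMSO-treated cells and -100% = media-only wells without cells; nearly all actives have a fitted effect of over 55% in size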
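Compounds were tested in concentration-response format on HT-1080-NT cells for 48 hours at 37 degrees C. Cell viability came from CellTiter-Glo luminescence; curves were classified by r2, response magnitude and activity.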
KB-3-1 tox = kills parental KB-3-1 adenocarcinoma cells | KB-3-1 viability, CellTiter-Glo ATP luminescence, 72 h | Potency, µM (series often up to 46.1 µM), actives largely listed as cytotoxic | actives 1.4% (n = 400,000) | AID 1347075; further: on the % scale 0 is the no-effect control and ±100 the full control effect; nearly all actives have a fitted effect of over 60% in size
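Viability of parental KB-3-1 cells, measured by CellTiter-Glo luminescence, followed a 72 h incubation at 37 °C with pinned compounds in phenol-red-free DMEM containing 10% FBS.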
TGFb inhibitor = blocks TGF-b signaling; HepG2 CAGA-GFP TGF-b/SMAD3 reporter, GFP fluorescence, 18 h; TGF-beta stimulated, 500 pg/mL final; Potency, µM (doses to about 46.1 µM), without a hit: at the top dose activity, negative = inhibition, hits mostly inhibitors; actives 1.2% (n = 410,000); AID 588855; further: on the % scale 0 is the no-effect control and ±100 the full control effect; nearly all actives have a fitted effect of over 65% in size
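HEPG2 CAGA-GFP cells (1000/well, DMEM with 1% FBS) were pre-incubated 2 h at 37 degrees C, given compound by pin tool, then stimulated with TGF-beta at 500 pg/mL final for 18 h before per-cell GFP fluorescence imaging.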
KB-V1 MDR tox = kills drug-selected multidrug resistant KB-V1 cells; Potency, µM (highest dose often 46.1 µM), hits mostly cytotoxic; KB-V1 MDR cells viability, CellTiter-Glo, 72 h; actives 3.4% (n = 400,000); further: on the % scale 0 is the no-effect control and ±100 the full control effect; nearly all actives have a fitted effect of over 60% in size
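Luminescent ATP read-out (CellTiter-Glo, 10 min) measures survival of drug-selected KB-V1 MDR cells after 72 h, 37 degrees C compound exposure. Medium: phenol-red-free DMEM, 10% FBS. Values from fitted concentration-response curves.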
Numbers without * were called inactive; i = inactive; ? = inconclusive; · = no result given; ! = not active in a repeat; [ ] = dose if it differs, or a comment. Sampled rows, rich in hits. Any-hit rate of the full collection: about 6.6%. The call rests on the fitted dose curve; in most records, active means well fitted curve in the direction sought with a large enough effect; inconclusive means small, poorly fitted or top-dose-only effect, or another doubt; inactive means no such curve, though single readings can be large; an effect the other way counts as inactive or inconclusive. Potency means the concentration at half of the fitted maximal effect.

SMILES	HT1080 IDH1KD tx	HepG2 tox	HT1080-NT tox	KB-3-1 tox	TGFb inhibitor	KB-V1 MDR tox
CC(C)NS(=O)(=O)c1ccc2nc(NC(=O)c3cncc(Br)c3)sc2c1	·	-59%	·	i	?	i
CC(C)Nc1nc(NCCOc2ccccc2)c2sccc2n1	23µM*	-26%	26µM*	i	?	?
CCN1/C(=C/C=C/c2sc3ccccc3[n+]2CC)Sc2ccccc21	1.5µM*	-32%	1.6µM*	16µM*	?	?
c1ccc(-c2nc3nc4ccccc4nc3n2Cc2ccco2)cc1	1%	-17%	-3%	i	5%	i
O=C(NC(=S)N1CCN(c2ccc([N+](=O)[O-])cc2)CC1)c1ccccc1F	23%	-28%	5%	i	-27%	21µM*
Cc1ccc(NC(=S)NNC(=O)Nc2ccccc2)cc1	6%	0%	3%	i	?	i
O=C(c1ccc(OCCN2CCCCC2)cc1)c1c(-c2ccc(O)cc2)sc2cc(O)ccc12	21µM*	14µM*!	21µM*	?	?	?
NC(=O)C1CCN(c2nc(-c3cccc(Cl)c3)cs2)CC1	·	6.3µM*	·	i	?	i
CN(C(=O)COC(=O)c1ccc(S(=O)(=O)N2CCOCC2)cc1)c1ccccc1	19%	-9%	1%	i	1%	i
Cc1noc(C)c1S(=O)(=O)NCCc1csc2nc(-c3ccc(F)cc3)nn12	·	-24%	·	·	-26%	·
CCC(C)(C)c1ccc(OCCCC[n+]2ccccc2)c(C(C)(C)CC)c1	?	-104%	16µM*	9.2µM*	?	?
C=CCn1cc(/C=N/Nc2nc3ccccc3[nH]2)c2ccccc21	16µM*	0%	21µM*	i	?	?
Cc1ccccc1OCC(=O)N1CCCc2ccccc21	0%	8%	26%	i	-3%	i
Cc1ccccc1C(=O)Nc1nnc(S(=O)(=O)N2CCCc3ccccc32)s1	·	-38%	·	i	-18%	i
O=S1(=O)C2CC3C=CC2(O3)C(O)C(Cc2ccccc2)N1Cc1cccc(C(F)(F)F)c1 (stereo not drawn)	·	-33%	·	·	?	·
Cc1ccc(S(=O)(=O)N2CCn3cccc3C2C)cc1 (stereo not drawn)	-8%	-34%	0%	i	?	13µM*
COc1cc2cc(-c3ccc(OC)c(OC)c3C)nc(N)c2cc1OC	1.3µM*	-41%	8.2µM*	?	?	6.5µM*
COc1ccc(-c2[nH]c(-c3ccc(OC)c(OC)c3)nc2SCC(=O)Nc2ccccc2)cc1	·	-18%	·	i	?	i
COC(=O)[C@]1(C)CCC[C@@]2(C)C3CC[C@@]4(C)C[C@]3(CCC21)CC(=O)N4 (stereo partly drawn)	10%	-15%	5%	i	-38%	i
CCOc1ccc(Br)cc1/C(C)=N\NC1=NCCN1	?	-18%	21µM*	6.5µM*	-7%	?
CCC(=O)/C=C1/Sc2ccccc2N1CC	0%	7%	-2%	i	-9%	i
Cc1cc(C)cc(NC(=O)/C=C/c2ccc([N+](=O)[O-])s2)c1	?	-3%	?	6.5µM*	4%	?
Cc1cc(=O)oc2c(C(=O)/C=C\c3cccs3)c(O)ccc12	21µM*	3%	?	?	-13%	i
O=C1NC[C@H](Cc2ccccc2)N(CCc2cc(C(F)(F)F)cc(C(F)(F)F)c2)C1=O	-23%	·	-17%	·	·	i
OCc1nc2ccccc2n1C/C=C/c1ccccc1	-5%	-11%	-18%	i	31%	i
SMILES	HT1080 IDH1KD tx	HepG2 tox	HT1080-NT tox	KB-3-1 tox	TGFb inhibitor	KB-V1 MDR tox
O=C(Nc1nonc1NC(=O)c1cccs1)c1cccs1	-21%	-17%	-19%	?	?	10µM*
CC(=O)OC(/C(O)=C(\C#N)c1nc2ccccc2[nH]1)c1ccccc1 (stereo not drawn)	?	-18%	8.9µM*	i	-10%	i
CC(C)(O)CC[C@@H](O)[C@](C)(O)[C@H]1CC[C@@]2(O)C3=CC(=O)[C@@H]4C[C@@H](O)[C@@H](O)C[C@]4(C)C3CC[C@]12C (stereo partly drawn)	7%	12%	4%	i	8%	?
CCC(=O)c1ccc(OCC(=O)N2CCc3cc(OC)c(OC)cc3C2)cc1	-5%	-8%	-2%	i	7%	i
Cc1cc(C)n2[nH]c(=O)c(N=Nc3ccc(S(N)(=O)=O)cc3)c2n1	2%	0%	5%	i	-11%	i
COc1ccc(-c2noc(C3CCCN(C(=O)c4ccc(F)cc4)C3)n2)cc1 (stereo not drawn)	?	-4%	-13%	?	-5%	i
Cc1nn(-c2cccc(C(F)(F)F)c2)c(Cl)c1/C=N/Nc1cccc(C(=O)O)c1	-17%	-54%	-10%	i	1%	i
Oc1c(C(c2ccccc2Cl)N2CCN(Cc3ccccc3)CC2)sc2nc(-c3ccco3)nn12 (stereo not drawn)	·	-12%	·	i	?	i
NCC/C=C1/c2ccccc2CSc2ccccc21	?	16µM*	14µM*	?	?	?
COC(=O)c1cc2oc3ccccc3c2n1Cc1nc(-c2cccc(Cl)c2)oc1C	·	-61%	·	i	-12%	?
CCC(C(=O)Nc1cc(OC)ccc1OC)n1c(C)c2cnn(-c3ccccc3)c(=O)c2c1C (stereo not drawn)	·	-12%	·	i	?	i
COc1ccc(NC(=O)CCc2c(C)nc3c(c2C)c(=O)n(C)c(=O)n3C)cc1OC	·	-2%	·	i	-5%	i
CC(C)NC(=O)CSc1cn(CC(=O)N2CCCCCC2)c2ccccc12	·	-1%	·	·	-10%	·
Clc1ccc(Nc2ccc(NCc3ccccc3)nn2)cc1	-2%	13%	-11%	i	?	16µM*

Screens: PubChem BioAssay, National Center for Advancing Translational Sciences (NCATS)
